Compounds with a hit are over-represented: about 10% of the library has one in this group of screens.
ROMK primary: ROMK potassium channel modulators, primary screen, cell-based, thallium flux, MLSMR library; hit rate 2% among 130,000; B-score at 10 µM; ATP-sensitive inward rectifier potassium channel 1 (Homo sapiens), P48048; Tet-inducible ROMK, thallium flux fluorescence; actives lie on both sides;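 active means signal ratio slope over the read window, or its plate-corrected B-score, at least 3 SD from the plate mean, either direction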;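 further: B-score of the F/F0 ratio slope over 7 to 12 s after thallium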
Target sequence (P48048 whole entry, looked up): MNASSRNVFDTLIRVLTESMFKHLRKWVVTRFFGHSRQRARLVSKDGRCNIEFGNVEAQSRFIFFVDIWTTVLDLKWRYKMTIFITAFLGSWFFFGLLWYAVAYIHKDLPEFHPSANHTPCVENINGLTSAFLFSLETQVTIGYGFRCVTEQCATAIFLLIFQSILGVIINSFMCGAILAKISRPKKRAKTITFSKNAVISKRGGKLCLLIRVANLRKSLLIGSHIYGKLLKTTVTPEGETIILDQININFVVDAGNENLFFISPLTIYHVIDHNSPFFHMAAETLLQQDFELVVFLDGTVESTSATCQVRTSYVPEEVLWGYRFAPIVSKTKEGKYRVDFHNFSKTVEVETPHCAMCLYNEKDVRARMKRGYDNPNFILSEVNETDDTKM
p97 ATPase inh: inhibitors of human p97 ATPase, primary screen, biochemical. recombinant p97 ATPase, Kinase-Glo ATP luminescence, 3 h. inhibition, % at 8 µM. hit rate 0.42% among 220,000; in the data active means inhibition above about 15%;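 further: 0% = DMSO vehicle and 100% = wells lacking enzyme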
Lmaj promast: Leishmania major promastigote growth inhibition, primary screen. hit rate 9% among 200,000. inhibition, % at 10 µM. Leishmania major promastigotes, resazurin fluorescence viability. AID 1063, 2008; in the data active means inhibition above about 50%;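 further: promastigotes grown with compound for 44 hours at 28 °C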
bCat KO growth: primary screen for growth suppressors in beta-catenin knockout HCT116 cells (colon tumor, human). hit rate 1.5% among 140,000. HCT116 beta-catenin knockout viability, CellTiter-Glo, 60 h; active compounds read low. viability, % at 10 µM;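 active means viability at or under a set limit, the compound median less 4 SD, cut at about 6% in these data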;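 further: 0% = Hyamine 1622 control at 20 µM and 100% = untreated cell control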
HCT116 PTEN-null: growth suppression of PTEN-null HCT116, primary screen, cell-based, CellTiter-Glo | HCT116 PTEN-null viability, 60 h; active compounds read low | viability, % at 10 µM | hit rate 1.2% among 140,000 | AID 827, 2007;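 active means viability at or below a set limit, 4 SD under the median of all tested compounds, cut at about 3.7% in these data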;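 further: PTEN knockout HCT116 line with beta catenin targeted HCT116 as companion control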
Insulin prom inh: inhibitors of insulin promoter-driven GFP, primary screen, imaging, TRM-6 cells (human fetal islet line), eGFP reporter, cell count; reporter expression induced with tamoxifen; inhibition, % at 2 µM; hit rate 0.9% among 130,000; AID 1273, 2008;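 active means inhibition above the mean plus 3 SD, with well images judged a real hit on visual review, cut at about 60% in these data, passing the limit was not always enough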
* = called active by the depositor; nt = no result shown.

SMILES | ROMK primary | p97 ATPase inh | Lmaj promast | bCat KO growth | HCT116 PTEN-null | Insulin prom inh
Cc1cc(=O)n2c(n1)SCOC2 | nt | -4 | nt | nt | nt | nt
N#C/C(=C\c1ccc(O)cc1)C(=O)N1CCCC1 | nt | 5 | nt | nt | nt | nt
CCOC(=O)C1CCN(CCC(=O)Nc2ccc(F)cc2)CC1 | 0.24 | 0 | 70* | nt | nt | -8
N#C/C(=C(/O)CSc1ncn[nH]1)c1nc2ccccc2[nH]1 | -0.39 | 9 | 7 | nt | nt | -95
O=C(NC1CCS(=O)(=O)C1)C1CCCN(S(=O)(=O)c2ccc(Cl)cc2)C1 (stereo unspecified) | nt | -4 | -7 | 85 | 97 | nt
O=C(O)CCN1c2ccccc2Sc2ccccc21 | nt | 1 | nt | nt | nt | nt
Cn1cc(S(=O)(=O)N2CCC(C(N)=O)CC2)c(=O)n(C)c1=O | nt | 1 | -6 | nt | nt | nt
CCN1/C(=C/c2ccc3cc(C)ccc3[n+]2CC)Sc2cc(C)c(C)cc21 | nt | -1 | 100* | nt | nt | nt
Brc1ccc(Cn2c(-c3cncs3)nc3ccccc32)cc1 | nt | -2 | 18 | 81 | 75 | 21
C/C(=N\NC(=O)c1cc2c(s1)CCC(C)C2)c1ccncc1 (stereo unspecified) | nt | 5 | 97* | 84 | 90 | 27
O=[N+]([O-])c1cc2c(cc1/C=N/n1c(-c3ccccc3)n[nH]c1=S)OCO2 | nt | 0 | 53* | 101 | 92 | 46
CCCNC(=O)NNC(=O)c1ccc(F)cc1 | -0.41 | 7 | -5 | nt | nt | -49
C/C(=N\NC(=O)COc1ccc(C(C)(C)C)cc1)c1ccc(-n2ccnc2)cc1 | -0.13 | -7 | 52* | 51 | 50 | nt
Cc1ccc(C(=O)N2CC3(C(C)C)CN(C(=O)c4ccc(C)cc4)CC(C(C)C)(C2)C3=O)cc1 | -1.4 | 0 | 95* | 94 | 86 | 18
Cc1ccc2[nH]c(=O)c(C(c3nnnn3Cc3ccccc3)N3CCc4ccccc43)cc2c1 (stereo unspecified) | -0.066 | 2 | 74* | 90 | 94 | -121
Cc1ccc(CO/N=C/c2c(O)cc(C)oc2=O)cc1 | -0.46 | 4 | -12 | nt | nt | -38
O=C(Oc1ccc([N+](=O)[O-])cc1)c1cncc(Br)c1 | nt | 4 | 26 | 96 | 101 | -17
CCOC(=O)NC1(NC2CCCCC2)Oc2ccccc2O1 | nt | 4 | -2 | 98 | 82 | nt
Cc1nc(Nc2ccc3c(c2)OCO3)c2oc3ccccc3c2n1 | 0.058 | 2 | 27 | 81 | 69 | 82*
O=c1oc2ccccc2nc1/C=C(O)/C=C/c1ccc(F)cc1 | 0.0069 | 3 | 61* | 71 | 73 | -14
CCOc1cccc(N2C(=O)CC(NCc3ccc(S(N)(=O)=O)cc3)C2=O)c1 (stereo unspecified) | 0.92 | -3 | -3 | 98 | 105 | -79
COC(=O)c1ccc(OCCCCN2CC(C)OC(C)C2)cc1 (stereo unspecified) | -1.5 | -3 | 96* | nt | nt | nt
O=C(Nc1ccc([N+](=O)[O-])cc1)Nc1nc(-c2ccc(Cl)s2)cs1 | nt | 10 | 82* | 1.5* | 1.2* | 78*
CC(C)NC(=O)CC(=O)NN=C1CCCCC1 | 0.31 | 1 | -6 | nt | nt | nt
COc1ccc(CN(C)CC(=O)NC(=O)NCc2ccccc2)c(OC)c1 | -0.86 | -1 | 4 | 101 | 97 | 31
SMILES | ROMK primary | p97 ATPase inh | Lmaj promast | bCat KO growth | HCT116 PTEN-null | Insulin prom inh
O=C(c1ccc(N2CCCCCC2)c([N+](=O)[O-])c1)N1CCc2ccccc21 | -0.031 | 9 | 89* | 94 | 97 | 14
CCCOc1ccc(/C=C/C(=O)NCc2ccccc2)cc1 | 0.02 | -2 | -1 | 99 | 105 | 25
CSC1=NCCN1S(=O)(=O)c1ccc(F)cc1 | nt | 4 | 2 | nt | nt | 0
CNCc1ccccc1OCc1ccc(F)cc1 | -0.69 | 1 | 5 | nt | nt | nt
CCOC(=O)Cn1nnnc1C(CC)N(Cc1ccccc1)Cc1cc2cc(C)ccc2[nH]c1=O (stereo unspecified) | -0.26 | 3 | 97* | 93 | 76 | 50
CC(C)(C)NC(=O)CN(CCc1ccccc1)C(=O)c1csnn1 | 0.28 | 0 | -4 | nt | nt | nt
O=C(CCn1cnnn1)Nc1ccc(Cl)c(Cl)c1 | 2.2 | 4 | -5 | nt | nt | -107
CC1=NNC(=O)/C1=C\c1cn(-c2ccccc2)nc1-c1ccccc1 | -0.51 | 2 | 100* | nt | nt | nt
OCCC1CN(Cc2c(F)cccc2Cl)CCN1C1CCCC1 (stereo unspecified) | -1.1 | 4 | 0 | nt | nt | nt
CC(C)n1c(-c2ccc(N(C)C)cc2)nc2ccccc21 | nt | -4 | 50* | 72 | 74 | -19
O=C(NCCc1c[nH]c2ccccc12)c1cc2sccc2n1Cc1ccccc1 | 0.01 | 2 | 100* | 48 | 36 | -83
COc1ccc(S(=O)(=O)N2Cc3ccccc3CC2C(=O)Nc2nccs2)cc1 (stereo unspecified) | nt | -4 | 99* | 86 | 91 | 3
O=C(CCN1CCN(c2ccccc2)CC1)N/N=C/c1ccc([N+](=O)[O-])o1 | nt | 2 | 98* | nt | nt | nt
CCc1ccc2[nH]c(=O)c(C(c3nnnn3CC3CCCO3)N3CCN4CCCC4C3)cc2c1 (stereo unspecified) | -2.4* | 13 | -4 | 76 | 103 | -37
CCOC(=O)c1c(NC(=O)C(C)NCc2ccco2)sc2c1CCC(C)C2 (stereo unspecified) | -0.66 | -9 | 31 | 67 | 77 | -39
Clc1ccc(CNC2CCCC2)c(Cl)c1 | -0.91 | 6 | 94* | 88 | 91 | -20
COc1ccc(S(=O)(=O)N2CCN(Cc3ccccc3)CC2)cc1 | -1.7 | 7 | 8 | 100 | 97 | nt
COc1c(F)c(F)c(C(=O)Nc2ccc(NC(=O)c3ccco3)cc2)c(F)c1F | nt | -4 | 64* | 39 | 40 | -35
Cc1nccn1-c1ccc(C(F)(F)F)cc1[N+](=O)[O-] | 1.2 | -3 | -6 | nt | nt | 73*
O=[N+]([O-])c1cc(CN2CCCC2)c2cccnc2c1O | 0.0089 | 8 | 11 | 94 | 88 | 5
COC(=O)c1ccc(COc2ccc(C)cc2[N+](=O)[O-])o1 | nt | 5 | nt | nt | nt | nt
CCOC(=O)C1=C(C)OC(N)=C(C#N)C1c1cccs1 (stereo unspecified) | -0.91 | -1 | -1 | nt | nt | -17
COC(=O)N/N=C/c1ccc([N+](=O)[O-])s1 | -0.93 | 5 | 69* | 46 | 50 | -21
CC1C(=O)CC(c2ccccc2)N(C)C1c1ccccc1 (stereo unspecified) | nt | nt | 2 | 67 | 69 | nt
O=C(Nc1ccccc1N1CCOCC1)C1CCN(S(=O)(=O)c2ccccc2F)CC1 | 0.56 | 1 | 56* | 93 | 97 | -30
O=C(/C=N/O)NCc1ccncc1 | nt | -8 | 0 | 101 | 108 | 5
CCN(CC)CC(O)COCCC12CC3CC(CC(C3)C1)C2 (stereo unspecified) | -1.2 | 1 | 93* | 26 | 27 | 34
